These results are taken from PubChem BioAssay (NCATS).

SMILES strings stand for the structures. Inconclusive results are not listed. Calls of active or inactive are those of the source. The call rests on the fitted dose curve; in most records, active means well fitted activation curve with a large enough effect; inconclusive means small, poorly fitted or top-dose-only effect; inactive means no such curve, though single readings can be large or run the other way.

Sequence of Arylsulfatase A (Homo sapiens) (P15289 whole entry, looked up): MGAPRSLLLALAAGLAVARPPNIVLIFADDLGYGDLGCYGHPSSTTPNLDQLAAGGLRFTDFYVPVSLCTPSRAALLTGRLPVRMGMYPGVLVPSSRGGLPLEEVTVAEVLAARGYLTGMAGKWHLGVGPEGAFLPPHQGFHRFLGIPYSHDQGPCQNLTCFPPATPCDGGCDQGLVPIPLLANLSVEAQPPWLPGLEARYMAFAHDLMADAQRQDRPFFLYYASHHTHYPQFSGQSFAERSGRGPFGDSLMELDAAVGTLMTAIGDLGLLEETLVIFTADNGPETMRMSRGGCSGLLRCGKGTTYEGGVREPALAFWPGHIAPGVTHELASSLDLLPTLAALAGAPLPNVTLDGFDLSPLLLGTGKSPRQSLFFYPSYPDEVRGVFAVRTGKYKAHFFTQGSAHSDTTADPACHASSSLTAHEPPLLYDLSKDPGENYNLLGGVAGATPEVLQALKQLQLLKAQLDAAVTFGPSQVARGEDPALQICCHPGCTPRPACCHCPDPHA

The experiment addresses Arylsulfatase A (Homo sapiens) (UniProt P15289). The experiment is described as follows: qHTS screen for enhancers of Arylsulfatase A (ASA1): LOPAC Validation Assay (AID 720538). On activity change, positive = activation: 0% is about no effect. The settings on record: ASA enzyme activity, LOPAC qHTS enhancer assay; series mostly up to 57.5 µM; activity change, positive = activation: at the top concentration. An excerpt:
Lysosomal storage diseases (LSDs) are caused by genetic mutations in genes encoding proteins important for normal lysosomal function. In affected patients, symptoms are usually not manifested unless the mutations result in more than 90% reduction of enzymatic activity of a specific lysosomal enzyme. […] Small molecules could function as enzyme enhancement agents by binding to and stabilizing mutant misfolded proteins in the endoplasmic reticulum (ER), allowing them to evade the ER associated degradation (ERAD), and eventually reach the lysosome. Moreover, small molecules is hypothesized to be able to enhance the residual activity of deficient lysosomal enzyme by either interacting directly with the mutant enzyme or indirectly by acting in different cellular pathways; resulting to increased levels of the mutant and partially functional protein in the lysosomal compartment.
A cell based assay in 1536 well plate format was developed to evaluate activity of the lysosomal sulfatase ASA1 enzyme. ASA1 is deficient in metachromatic leukodystrophy (MLD), an LSD characterized by progressive neurodegeneration for which specific treatment is not available. Compounds that are active may therefore have some therapeutic application for this disease. This assay was used to validate the ASA1 qHTS using the Sigma LOPAC library. In this assay increase in signal = enhanced ASA1 activity. Activation is the desired outcome for this assay.
NIH Chemical Genomics Center [NCGC]
NIH Molecular Libraries Probe Centers Network [MLPCN]
Assay Submitter (PI): Gustavo Maegawa, Johns Hopkins University School of Medicine
[2] Gieselmann V, et al. Acta Paediatr Suppl. 2008; 97: 15-21
Four microliter (~8,000 cells/well) of SV40-transformed skin fibroblasts from an MLD patient (ASA-I179S) were seeded into a 1,536 solid white plate. Cells were left to adhere for 6 hrs, followed by addition of 23 nL of compounds. Cells were incubated with compounds for 48h at 37 degree C and 5% CO2. Four microliter of 1 mM pNCS substrate/lysis buffer (0.5mM pNCS final concentration) was added and incubated for 14h at room temperature. To stop the reaction, […] of 5 N of NaOH (1N NaOH final concentration) was then added and fluorescence was measured using the ViewLux plate reader (Ex=525 nm; Em=598 nm).
In the case of `CN(C)CCCN1c2ccccc2CCc2ccc(Cl)cc21`, the “activity change, positive = activation” value is -1.33% (inactive).
The same measure, in the same setting: as for `COc1cc2c(c(OC)c1OC)-c1ccc(OC)c(=O)cc1[C@@H](NC(C)=O)CC2`, the figure is 16.6% (inactive).
Regarding `CN1CCN(C2=Nc3cc(Cl)ccc3Nc3ccccc32)CC1`, the result was inactive.
As for `COc1cc2nc(N3CCN(C(=O)C4COc5ccccc5O4)CC3)nc(N)c2cc1OC` (stereo not given), the outcome was inactive.
On to `Cc1ccccc1N1C(=O)c2cc(S(N)(=O)=O)c(Cl)cc2NC1C` (stereo not given), for which the “activity change, positive = activation” value is 2.44% (inactive).
The same measure, in the same setting: as for `Clc1ccc2c(c1)C(N1CCNCC1)=Nc1ccccc1O2`, the figure is 3.89% (inactive); as for `Cc1cnc(C(=O)NCCc2ccc(S(=O)(=O)NC(=O)NC3CCCCC3)cc2)cn1`, 5.76% (inactive).
On to `O=C1N(c2ccccc2)c2ccccc2C1(Cc1ccncc1)Cc1ccncc1`, for which the outcome was inactive.
Consider `Cn1cnc2c1c(=O)[nH]c(=O)n2C`, for which the “activity change, positive = activation” value is -6.15% (inactive).
Regarding `O=C(CCCN1CCC(O)(c2ccc(Cl)cc2)CC1)c1ccc(F)cc1`, the “activity change, positive = activation” value was -15.9% (inactive).
The same measure, in the same setting: next, `CC(C)Cc1ccc(C(C)C(=O)O)cc1` (stereo not given): -23.7% (inactive); `Nc1nnc(-c2cccc(Cl)c2Cl)c(N)n1`: 4.36% (inactive).
On to `N[C@@H](Cc1c[nH]c2ccc(O)cc12)C(=O)O`, for which the outcome was inactive.
As for `NCCc1cnc[nH]1`, the “activity change, positive = activation” value was -3.21% (inactive).
Regarding `NC(=O)OCC(COC(N)=O)c1ccccc1`, the “outcome” value was “inactive; inhibitor; fitted 8.4921 uM”.
The same measure, in the same setting: as for `Clc1ccc(C(c2ccccc2Cl)C(Cl)Cl)cc1` (stereo not given), the entry is “inactive”.
With `O=c1c(-c2ccc(O)cc2)coc2cc(O)cc(O)c12`, the “activity change, positive = activation” value is 3.93% (inactive).
As for `O=C(Nc1ccc([N+](=O)[O-])cc1Cl)c1cc(Cl)ccc1O`, the “activity change, positive = activation” value is -49.6% (inactive).
On to `CS(=O)(=O)Nc1ccc([N+](=O)[O-])cc1Oc1ccccc1`, for which the result was inactive.
Consider `Cc1cc(C(C)(C)C)cc(C)c1CC1=NCCN1`, for which the “activity change, positive = activation” value was -25.8% (inactive).
Take `Nc1c2c(nc3ccccc13)CCCC2`: the “outcome” value was “inactive; inhibitor; fitted 3.3808 uM”.
On to `CN(C)c1nc(N(C)C)nc(N(C)C)n1`, for which the “activity change, positive = activation” value was -48.4% (inactive).
On the same count and under the same terms, next, `NS(=O)(=O)c1cc2c(cc1Cl)NCNS2(=O)=O`: -2.57% (inactive); `CN1CCC(=C2c3ccccc3C=Cc3ccccc32)CC1`: -16.7% (inactive).
In the case of `O=C1Cc2cc(CCN3CCN(c4nsc5ccccc45)CC3)c(Cl)cc2N1`, the “activity change, positive = activation” value was -36.1% (inactive).
Take `NC12CC3CC(CC(C3)C1)C2`: the “activity change, positive = activation” value was -19.3% (inactive).
With `NCCCCCC(=O)O`, the “outcome” value was “inactive; inhibitor; fitted 0.3381 uM”.
Still for that read-out and setting: next, `CC(CCc1ccc(O)cc1)NCCc1ccc(O)c(O)c1` (stereo not given): “inactive”.
Take `Clc1ccccc1C(c1ccccc1)(c1ccccc1)n1ccnc1`: the “activity change, positive = activation” value is -52% (inactive).
Turning to `CN(Cc1cnc2nc(N)nc(N)c2n1)c1ccc(C(=O)N[C@@H](CCC(=O)O)C(=O)O)cc1`, the result was inactive.
`Cc1cn([C@H]2C=C[C@@H](CO)O2)c(=O)[nH]c1=O`: the “activity change, positive = activation” value was -2.25% (inactive).
On the same count and under the same terms, next, `NCCS(=O)(=O)O`: -1.55% (inactive); `CN(C)CCOC(c1ccccc1)c1ccccc1`: -21% (inactive); `CC(C(=O)O)c1cccc(C(=O)c2ccccc2)c1` (stereo not given): 19.6% (inactive).
`COc1ccc2[nH]cc(CCNC(C)=O)c2c1`: the “activity change, positive = activation” value is -23.9% (inactive).
For the compound `COc1ccccc1N1CCN(CC(O)COc2cccc3ccccc23)CC1` (stereo not given), the “activity change, positive = activation” value is 16.8% (inactive).
For `CC1COc2c(N3CCN(C)CC3)c(F)cc3c(=O)c(C(=O)O)cn1c23` (stereo not given), the “outcome” value is “inactive; inhibitor; fitted 4.2562 uM”.
Take `COc1nc(C)nc(Cl)c1NC1=NCCN1`: the “activity change, positive = activation” value is 0.517% (inactive).
Turning to `CCc1cccc2c3c([nH]c12)C(CC)(CC(=O)O)OCC3` (stereo not given), the “activity change, positive = activation” value was 22.6% (inactive).
As to `COc1ccc(CCN(C)CCCC(C#N)(c2ccc(OC)c(OC)c2)C(C)C)cc1OC` (stereo not given), the outcome was inactive.
